The structures appear in SMILES notation. Calls of active or inactive are those of the source. The calls were made as follows: active = hit-call score of the fitted dose curve at least 0.9, where 1 is the maximum; inactive = score below 0.9.

Experimental findings from PubChem BioAssay (EPA / NIEHS) are described below.

Assay [1] in a line: APR_HepG2_P-H2AX_72hr: Apredica 72-hour HepG2 Assay for H2AX Phosphorylation (AID 2282916).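 Also: phospho-histone H2A.x immunostain intensity per cell marking DNA damage.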 The conditions noted are these: imaging, actives raise or lower the signal. Summed up:
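HepG2; cpd 0.39–200 uM ×10 conc, duplicates; 0.5% DMSO; 72 hr. Fix 3.7% formaldehyde 30 min RT, 0.5% Triton X-100 10 min. Anti-phospho-H2A.x 1:200 + Hoechst 2 ug/mL, 60 min RT; ArrayScan imaging.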

Assay [2] is described as follows: APR_HepG2_MitoMembPot_72hr: Apredica 72-hour HepG2 Assay for Mitochondrial Membrane Potential (AID 2282917). The conditions noted are these: imaging, actives raise or lower the signal. Put shortly:
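HepG2 cells dosed 72 hr with compound at 0.39–200 uM in duplicate, 0.5% v/v DMSO final. Mitochondria stained with 250 nM MitoTracker Red CMXRos for 30 min before formaldehyde fixation, imaged by high-content fluorescence; bidirectional fit versus DMSO.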

Assay [3] can be described thus: APR_HepG2_MitoticArrest_72hr: Apredica 72-hour HepG2 Assay for Mitotic Arrest (AID 2282918). The note with it: high-content imaging, actives raise or lower the signal. Summed up:
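Using high-content imaging of fixed HepG2 cells, phospho-histone H3 signal was measured following a 72 hr incubation with ten-point compound dilutions up to 200 uM. DMSO served as the negative control and baseline for bidirectional curve fitting.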

A short description of assay [4]: APR_HepG2_MicrotubuleCSK_72hr: Apredica 72-hour HepG2 Assay for Microtubule CSK Stabilty (AID 2282919). The note with it: HepG2 microtubule cytoskeleton, high-content imaging, actives raise or lower the signal. Put shortly: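 HepG2 cells were exposed 72 hr to compound at 0.39–200 uM in duplicate (0.5% DMSO final), then fixed and permeabilized. Alpha-tubulin immunofluorescence was imaged by high-content microscopy, with bidirectional fitting against DMSO and taxol as positive control.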

Assay [5] is described as follows: APR_HepG2_P-H2AX_24hr: Apredica 24-hour HepG2 Assay for H2AX Phosphorylation (AID 2282920). The conditions noted are these: high-content imaging, actives raise or lower the signal. Put shortly:
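Human HepG2 liver cells, treated 24 hr with test chemicals (0.39–200 uM, final DMSO 0.5% v/v), are fixed and co-stained for phospho-H2A.x and c-Jun with Hoechst. Imaged intensity is fitted in both directions against DMSO controls.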

Assay [6] can be described thus: APR_HepG2_StressKinase_24hr: Apredica 24-hour HepG2 Assay for Stress Kinase (AID 2282922). The conditions noted are these: HepG2 stress kinase (phospho-c-Jun) imaging, actives raise or lower the signal. Summed up: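 HepG2 cells exposed 24 h to 0.39–200 uM compound in duplicate (0.5% v/v DMSO final). Cells fixed in 3.7% formaldehyde, permeabilized and immunostained for phospho-c-Jun; read by high-content fluorescence imaging, fitted bidirectionally against DMSO.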

A short description of assay [7]: APR_HepG2_MitoMass_72hr: Apredica 72-hour HepG2 Assay for Mitochondrial Mass (AID 2282924).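 Also: MitoTracker Red CMXRos stain intensity per cell imaged as mitochondrial mass.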 The conditions noted are these: high-content imaging, actives raise or lower the signal. Summed up:
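HepG2 cells dosed 72 hr at 0.39–200 uM (0.5% DMSO), in duplicate. MitoTracker Red CMXRos 250 nM loaded 30 min before formaldehyde fixation; high-content fluorescence imaging, bidirectional fit versus DMSO.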

The nature of assay [8]: APR_HepG2_NuclearSize_72hr: Apredica 72-hour HepG2 Assay for Nuclear Size (AID 2282925). The note with it: high-content imaging, actives raise or lower the signal. Summed up: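 HepG2 cells dosed 72 h at 0.39–200 uM (10 concentrations, duplicate) in 0.5% v/v DMSO final. Fixed, Hoechst 33342-stained nuclei imaged; nuclear diameter measured by automated image analysis. Bidirectional fit versus DMSO.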

A short description of assay [9]: APR_HepG2_p53Act_72hr: Apredica 72-hour HepG2 Assay for p53 Activation (AID 2282923).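 Also: average cellular p53 protein immunofluorescence intensity in HepG2 cells.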 The conditions noted are these: high-content imaging, actives raise or lower the signal. Put shortly:
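10-pt conc. 0.39–200 uM, duplicate, 0.5% DMSO; 72 hr exposure; 3.7% formaldehyde fix, 0.5% Triton perm; sheep anti-p53/Cy5 + Hoechst; ArrayScan 20x, 6 images/well; gain/loss fit vs DMSO.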

Take `Cc1ccc2oc(CN(Cc3ccccc3)C(=O)Nc3c(F)cc(F)cc3F)c(-c3ccc(Cl)cc3)c2c1`: the molecule was classed as inactive in assay [1], in assay [2], in assay [3], in assay [4], in assay [5] and in assay [6]. Further, the result in [7] and in [8] was inactive.
Take `CCN(Cc1cccc(S(=O)(=O)O)c1)c1ccc(C(=C2C=CC(=[N+](CC)Cc3cccc(S(=O)(=O)O)c3)C=C2)c2ccccc2S(=O)(=O)[O-])cc1`: the molecule was called inactive in assay [1], in assay [2], in [3], in assay [4], in [5] and in [6]. Besides, the molecule was called inactive in assay [7] and in assay [8].
As usually defined, the AC50 is the concentration giving half of the maximal activity seen. `NC(=O)c1nc(-c2cccc(-c3cc(F)ccc3OCC(F)(F)C(F)(F)F)c2)n[nH]1`: the figures for the AC50 in assay [1] and in assay [8] were 111 µM (active) and 100 µM (active), respectively. For the same molecule, the molecule was called inactive in [2], in assay [3], in assay [4], in assay [5], in [6] and in assay [7].
For `CCCCCCCCCCCO`, the outcome in assay [1], in assay [2], in assay [4], in assay [6], in assay [7] and in assay [8] was inactive. Besides, the AC50 in assay [3] is 105 µM (active); in assay [5], 100 µM (active).
Regarding `O=c1[nH]sc2ccccc12`, the AC50 in assay [1] is 46.1 µM (active); in assay [2] it was 107 µM (active); in assay [3], 9.46 µM (active); in [5] it was 5.7 µM (active); in assay [9], 48.5 µM (active); in assay [7], 13.6 µM (active). The result in assay [4], in assay [6] and in [8] was inactive.
As to `CC(C)(c1cc(Br)c(O)c(Br)c1)c1cc(Br)c(O)c(Br)c1`, the AC50 in assay [1] was 63.3 µM (active); in [3], 69 µM (active); in assay [5], 70.7 µM (active); in assay [9] it was 47.8 µM (active); in [7] it was 51.4 µM (active); in [8], 77.7 µM (active). Moreover, the call in assay [2], in [4] and in assay [6] was inactive.
As to `C[C@]12CC[C@@H]3c4ccc(O)cc4CC[C@H]3[C@@H]1CCC2=O`, the molecule was classed as inactive in [1], in [2], in assay [3], in assay [4], in assay [5] and in assay [6]. Moreover, the result in assay [7] and in [8] was inactive.
Consider `COc1cc(C(=O)NC2CCN(C)CC2)ccc1Nc1ncc2c(n1)N(C1CCCC1)CC(F)(F)C(=O)N2C`, for which the molecule was called inactive in [1], in assay [2], in [3], in [4], in assay [5] and in [6]. For the same molecule, the outcome in assay [7] and in [8] was inactive.
For the molecule `OC12N=C(c3ccccc3)SC1Cc1cc(Cl)ccc12` (centres undefined), the values for the AC50 in assay [1], in [2] and in assay [3] were 52.1 µM (active), 0.548 µM (active) and 46.8 µM (active), respectively. Also, the result in [4], in [5], in assay [6], in assay [9], in assay [7] and in [8] was inactive.
On to `c1ccc(C[n+]2cccc3ccccc32)cc1`, for which the AC50 in assay [1] was 20.6 µM (active); in [3], 109 µM (active); in [4] it was 87 µM (active); in [5], 106 µM (active); in assay [8] it was 68.9 µM (active). For the same molecule, the result in assay [2], in assay [6], in [9] and in assay [7] was inactive.
Consider `COc1cccc([C@H](O)C2CCN(CCc3ccc(F)cc3)CC2)c1OC`, for which the outcome in assay [1], in assay [2], in assay [5], in [6], in assay [7] and in assay [8] was inactive. The AC50 in [3] was 102 µM (active); in [4], 103 µM (active).
On to `CC(=O)N1CCN(c2ccc(OC[C@H]3CO[C@](Cn4ccnc4)(c4ccc(Cl)cc4Cl)O3)cc2)CC1`, for which the AC50 in assay [1] was 32.3 µM (active); in assay [3] it was 75.9 µM (active); in assay [6], 74.9 µM (active); in assay [9], 14.5 µM (active). Also, the molecule was called inactive in assay [2], in assay [4], in [5], in [7] and in assay [8].
As to `CN(C[C@@H](CC[N+]12CCC(C3CCCCC3)(CC1)CC2)c1ccc(Cl)c(Cl)c1)C(=O)c1cc(C(F)(F)F)cc(C(F)(F)F)c1`, the AC50 is 31.8 µM (active) in [1]; 47.8 µM (active) in assay [2]; 36.3 µM (active) in assay [3]; 28.4 µM (active) in assay [4]; 35.1 µM (active) in assay [5]. The molecule was called inactive in assay [6], in assay [7] and in assay [8].
Take `Cc1occc1C(=O)Nc1ccc(C(=O)N2CCC(F)(F)/C(=C\C(=O)N3CCC(N4CCCCC4)CC3)c3ccccc32)cc1`: the call in assay [1], in [2], in assay [4], in assay [5], in assay [6] and in assay [7] was inactive. In addition, the molecule was classed as inactive in assay [8]. For the same molecule, the AC50 in assay [3] is 20.7 µM (active); in [9] it was 29 µM (active).
In the case of `CC(O)CC(C)(C)O` (centres undefined), the call in [1], in assay [3], in [4], in [5], in [6] and in assay [7] was inactive. Also, the result in assay [8] was inactive. Besides, the AC50 in assay [2] is 1.62 µM (active).
As for `CC1(C)NC(=O)N(c2ccc([N+](=O)[O-])c(C(F)(F)F)c2)C1=O`, the result in assay [1], in assay [2], in [3], in assay [4], in assay [5] and in assay [6] was inactive. For the same molecule, the molecule was called inactive in assay [7] and in assay [8].
Take `CCCC(=O)OCCC(C)C`: the call in assay [1], in [2], in assay [3], in assay [4], in [5] and in assay [6] was inactive. Further, the molecule was called inactive in assay [7] and in assay [8].
Consider `CCN(Cc1cccnc1)C(=O)c1cccc(Cl)c1[C@]1(C)C(=O)N(Cc2ccc(OC)cc2OC)c2ccc(Cl)cc21`, for which the AC50 in [1] was 20.3 µM (active); in assay [3], 21.8 µM (active); in [9], 29.4 µM (active). Further, the outcome in assay [2], in assay [4], in [5], in assay [6], in [7] and in [8] was inactive.
Regarding `O=C1c2ccccc2C(=O)N1CCc1noc(-c2ccc(CN3CCCCCC3)s2)n1`, the call in assay [1], in assay [2], in assay [3], in assay [4], in [5] and in [6] was inactive. The result in [9], in [7] and in assay [8] was inactive.
As for `CCCOC(=O)c1cc(O)c(O)c(O)c1`, the outcome in assay [1], in [2], in [3], in [4], in [5] and in [6] was inactive. Further, the call in assay [7] and in [8] was inactive. In assay [9], the concentration at half-maximal activity (AC50) was 38.8 µM (active).
